Measured values as given in PubChem BioAssay (EPA / NIEHS).
The source made the active and inactive calls. Rule for the calls: active = hit-call score of the fitted dose curve at least 0.9, where 1 is the maximum; inactive = score below 0.9.

read-out: CYP4A11 (gene 1579); assay: LTEA_HepaRG_CYP4A11: Life Technologies and Expression Analysis (LTEA) Assay for CYP4A11 using HepaRG (AID 2283486); settings: mRNA level, 48 h; actives raise or lower the signal
Summary of the method: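 Readout is CYP4A11 transcript level by qRT-PCR, normalized to three housekeeping genes and fitted bidirectionally against 0.5% DMSO. Human HepaRG cells were treated 48 h, in duplicate, with an 8-point half-log series topping at 100 uM.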

Cytochrome P450 3A4 (Homo sapiens), sequence (P08684 whole entry, looked up): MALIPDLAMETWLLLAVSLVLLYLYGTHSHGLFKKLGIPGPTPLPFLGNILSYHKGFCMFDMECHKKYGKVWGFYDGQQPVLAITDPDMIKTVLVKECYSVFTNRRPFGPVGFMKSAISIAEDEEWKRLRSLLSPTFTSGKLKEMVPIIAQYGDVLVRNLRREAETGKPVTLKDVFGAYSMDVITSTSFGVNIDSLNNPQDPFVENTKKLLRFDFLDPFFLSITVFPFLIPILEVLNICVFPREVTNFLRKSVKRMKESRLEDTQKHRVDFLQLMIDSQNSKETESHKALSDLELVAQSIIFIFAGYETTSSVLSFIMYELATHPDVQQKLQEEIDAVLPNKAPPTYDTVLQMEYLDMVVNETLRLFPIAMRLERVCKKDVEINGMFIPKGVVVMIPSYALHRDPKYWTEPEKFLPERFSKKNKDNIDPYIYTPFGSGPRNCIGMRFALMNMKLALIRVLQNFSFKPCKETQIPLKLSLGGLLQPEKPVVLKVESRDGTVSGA

Compound | outcome | AC50
CC(=O)OCC(COC(C)=O)OC(C)=O | inactive | 
CCCC(=O)O | inactive | 
Cc1cc(Cc2ccc(N)c(C)c2)ccc1N | inactive | 
CCCCC(CC)CO (configuration not stated) | inactive | 
CC1(C)C(=O)NC(=O)N1CO | inactive | 
O=C(O)CC(O)(CC(=O)O)C(=O)O | inactive | 
CCCCCCC(CCCCCCCCCCC(=O)OCC(COC(C)=O)OC(C)=O)OC(C)=O (configuration not stated) | inactive | 
NC1CCCCC1 | inactive | 
CC(C)(O)c1ccc(CNC(=O)c2cccnc2Oc2ccc(F)cc2)cc1 |  | 10.2 µM (active)
C=CCCCCCCCCCCCC | inactive | 
CC(C)OC(=O)C(C)(C)Oc1ccc(C(=O)c2ccc(Cl)cc2)cc1 |  | 3.85 µM (active)
O=C(Oc1ccccc1)c1cccc(C(=O)Oc2ccccc2)c1 | inactive | 
CN(C)C(=O)NC1(c2ccccc2)CCN(CCC[C@]2(c3ccc(Cl)c(Cl)c3)CCCN(C(=O)c3ccccc3)C2)CC1 |  | 23.6 µM (active)
O=C1OC(c2ccc(O)cc2)(c2ccc(O)cc2)c2ccccc21 |  | 80.1 µM (active)
CC(=O)OC1CC(C)OC(C)O1 (configuration not stated) | inactive | 
O=C(O)c1cccnc1 | inactive | 
NCCOCCOCCN | inactive | 
O=C1O[C@H]([C@H](O)CO)C(O)=C1O | inactive | 
CCN(CC)CCOc1ccc(C(=C(Cl)c2ccccc2)c2ccccc2)cc1 |  | 19.3 µM (active)
CCCCC(CC)COP(=O)(OCC(CC)CCCC)OCC(CC)CCCC (configuration not stated) | inactive | 
CC(=O)CC(c1ccccc1)c1c(O)c2ccccc2oc1=O (configuration not stated) | inactive | 
C/C=C/c1ccc(OC)cc1 | inactive | 
O=C(O)c1[nH]n(-c2ccc(S(=O)(=O)O)cc2)c(=O)c1N=Nc1ccc(S(=O)(=O)O)cc1 | inactive | 
Oc1ccc(O)cc1 | inactive | 
CC(C)c1cccc(C(C)C)c1 | inactive | 
NC=O | inactive | 
CCc1nc(N)nc(N)c1-c1ccc(Cl)cc1 |  | 64.2 µM (active)
Cc1cn([C@H]2C=C[C@@H](CO)O2)c(=O)[nH]c1=O | inactive | 

read-out: Cytochrome P450 3A4 (Homo sapiens) (UniProt P08684); assay: LTEA_HepaRG_CYP3A4: Life Technologies and Expression Analysis (LTEA) Assay for CYP3A4 using HepaRG (AID 2283487); settings: mRNA level, 48 h; actives raise or lower the signal
Summary of the method: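 Differentiated HepaRG cells in serum-free induction medium exposed in duplicate for 48 h to 8 half-log concentrations up to 100 uM in 0.5% DMSO. CYP3A4 mRNA measured by qRT-PCR normalized to ACTB, GAPDH and POLR2A; bidirectional fit versus DMSO.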

Compound | outcome | AC50
CC(=O)OCC(COC(C)=O)OC(C)=O | inactive | 
CCCC(=O)O | inactive | 
Cc1cc(Cc2ccc(N)c(C)c2)ccc1N |  | 4.94 µM (active)
CCCCC(CC)CO (configuration not stated) | inactive | 
CC1(C)C(=O)NC(=O)N1CO | inactive | 
O=C(O)CC(O)(CC(=O)O)C(=O)O | inactive | 
CCCCCCC(CCCCCCCCCCC(=O)OCC(COC(C)=O)OC(C)=O)OC(C)=O (configuration not stated) | inactive | 
NC1CCCCC1 | inactive | 
CC(C)(O)c1ccc(CNC(=O)c2cccnc2Oc2ccc(F)cc2)cc1 |  | 8.47 µM (active)
C=CCCCCCCCCCCCC | inactive | 
CC(C)OC(=O)C(C)(C)Oc1ccc(C(=O)c2ccc(Cl)cc2)cc1 | inactive | 
O=C(Oc1ccccc1)c1cccc(C(=O)Oc2ccccc2)c1 | inactive | 
CC(=O)OC1CC(C)OC(C)O1 (configuration not stated) | inactive | 
O=C(O)c1cccnc1 | inactive | 
NCCOCCOCCN | inactive | 
O=C1O[C@H]([C@H](O)CO)C(O)=C1O | inactive | 
CCN(CC)CCOc1ccc(C(=C(Cl)c2ccccc2)c2ccccc2)cc1 | inactive | 
CCCCC(CC)COP(=O)(OCC(CC)CCCC)OCC(CC)CCCC (configuration not stated) |  | 5.79 µM (active)
C/C=C/c1ccc(OC)cc1 | inactive | 
O=C(O)c1[nH]n(-c2ccc(S(=O)(=O)O)cc2)c(=O)c1N=Nc1ccc(S(=O)(=O)O)cc1 | inactive | 
Oc1ccc(O)cc1 | inactive | 
CC(C)c1cccc(C(C)C)c1 | inactive | 
NC=O | inactive | 
Cc1cn([C@H]2C=C[C@@H](CO)O2)c(=O)[nH]c1=O | inactive | 
